High-throughput results deposited in PubChem by several laboratories.
GDH-TPI inh = GDH-TPI coupled enzyme inhibition counter-screen; GDH-TPI coupled enzyme counterscreen, NADH absorbance; inhibition, % at 4.8 µM; actives 1.2% (n = 360,000); AID 588335; in the data active means inhibition above about 30%;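 further: 0% = DMSO wells and 100% = wells lacking the enzyme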
BioA inh = BioA (M. tuberculosis) enzyme inhibition; inhibition, % at 9.99 µM; actives 0.096% (n = 360,000); purified M. tuberculosis BioA enzyme, plate reader; AID 602481; in the data active means inhibition above about 40%
Vc quorum ag = induces V. cholerae light production without autoinducers; V. cholerae BH1578 lux reporter, luminescence, 6 h; actives 0.16% (n = 350,000); activation, % at 18.7 µM; AID 588436; in the data active means activation mostly above about 9.7%, no sharp cut-off
FBA Mtb inh = Mtb fructose-bisphosphate aldolase inhibition. P9WQA3. purified M. tuberculosis FBA, fluorescence read-out. inhibition, % at 1 µM. actives 2.3% (n = 360,000). AID 588726; in the data active means inhibition above about 27%;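 further: 0% = vehicle and 100% = reference inhibitor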
Target sequence (P9WQA3 whole entry, looked up): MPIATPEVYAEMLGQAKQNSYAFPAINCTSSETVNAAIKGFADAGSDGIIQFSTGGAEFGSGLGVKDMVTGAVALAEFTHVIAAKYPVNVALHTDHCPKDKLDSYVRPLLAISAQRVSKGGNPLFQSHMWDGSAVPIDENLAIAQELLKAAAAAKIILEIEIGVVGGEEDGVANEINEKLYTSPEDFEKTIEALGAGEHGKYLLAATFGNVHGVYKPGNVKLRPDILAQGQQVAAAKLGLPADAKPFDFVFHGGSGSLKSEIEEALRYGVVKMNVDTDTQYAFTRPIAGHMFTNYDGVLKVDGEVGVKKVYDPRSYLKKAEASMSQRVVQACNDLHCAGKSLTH
Starred values were filed as active, the others as inactive; i = inactive; / = not tested or not shown; + = active, no number. Rows were chosen to be rich in hits. Some 3% of all compounds tested hit in one or more screens of this group.

SMILES	GDH-TPI inh	BioA inh	Vc quorum ag	FBA Mtb inh
COc1ccc(-c2cc(C(=O)N3CCOCC3)c3cc(C)ccc3n2)cc1	14	3	4	157*
COc1ccc(CCNC(=O)COC(=O)Cn2cnc3ccccc32)cc1OC	2	/	-1	1
COc1ccc(-c2cn3cccnc3n2)cc1NC(=O)C(C)Oc1ccccc1 (configuration not stated)	13	6	0	122*
CN1CCc2c(sc3nc(SCC(N)=O)n(-c4ccc(Cl)cc4)c(=O)c23)C1	32*	25	-1	10
C[C@H](CO)N1C[C@H](C)[C@H](CN(C)Cc2ccc(Oc3ccccc3)cc2)Oc2ccc(NS(=O)(=O)c3cn(C)cn3)cc2C1=O	/	3	/	/
Cc1cc(OC(C)C(=O)NCCCN2CCCC2=O)c2c(C)c(C)c(=O)oc2c1 (configuration not stated)	0	0	-1	112*
COc1ccc(C(=O)N/C(=C\c2ccc(-c3cccc([N+](=O)[O-])c3)o2)C(=O)NCCCN2CCOCC2)cc1	47*	1	0	-3
CN1CCN(CC(O)COc2ccc(Cl)cc2)CC1 (configuration not stated)	1	/	0	0
COCc1cn(CC[C@@H]2CC[C@@H](NC(=O)Nc3ccc(Cl)cc3)[C@H](CO)O2)nn1	/	1	/	/
COc1ccc(C(=O)N/C(=C\c2cn(C)c3ccccc23)C(=O)NCCN2CCOCC2)cc1OC	44*	0	i	3
CCS(=O)(=O)NCC[C@@H]1CC[C@@H](NC(=O)Cc2ccccn2)[C@H](CO)O1	/	-3	/	/
C[C@H](CO)N1C[C@H](C)[C@@H](CN(C)C(=O)Nc2ccc(F)cc2)OCCCC[C@H](C)Oc2ccc(NC(=O)Nc3ccc4c(c3)OCO4)cc2C1=O	/	5	/	/
CN(C)Cc1c(C(=O)N/N=C/C=C/c2ccccc2)nnn1-c1nonc1N	34*	-4	0	-2
CC(Oc1ccc2c3c(c(=O)oc2c1)CCCC3)C(=O)NCCCn1ccnc1 (configuration not stated)	16	3	0	25
Cc1cccc(NC(=S)N/N=C/c2cccc([N+](=O)[O-])c2)c1	33*	-1	i	2
CC(=O)Oc1ccc(/C=C2/Oc3ccccc3C2=O)cc1	24	0	i	2
COc1cccc(S(=O)(=O)N[C@@H]2CC[C@H](CCNC(=O)Cc3ccncc3)O[C@H]2CO)c1	/	-2	/	/
O=C(CCN1CCCCC1)N[C@H]1CC[C@@H](CCn2cc(-c3ccc(F)cc3)nn2)O[C@@H]1CO	/	0	/	/
CO[C@@H]1CN(C)C(=O)c2ccc(NC(=O)C3CC3)cc2OC[C@H](C)N(C(=O)c2ccccn2)C[C@H]1C	/	-1	/	/
CC(C)CC(=O)Nc1ccc2oc(-c3cccnc3)nc2c1	-2	13	7	129*
Cc1cc(C(=O)Nc2cccc3c2O[C@H](CN(C)Cc2ccccc2)[C@@H](C)CN([C@H](C)CO)C3=O)n(C)n1	/	-2	/	/
c1ccc(C2Nc3ccccc3-c3nc4ccccc4n32)nc1 (configuration not stated)	5	1	0	119*
CCCNC(=O)Nc1ccc2c(c1)C(=O)N(C)C[C@@H](OC)[C@H](C)CN(Cc1cccnc1)[C@@H](C)CO2	/	-5	/	/
CCN(CC)C(=O)c1ccc2c(=O)n(Cc3ccc4c(c3)OCO4)c(=S)[nH]c2c1	7	0	0	3
C[C@H](O)C#Cc1ccc2c(c1)O[C@@H](CN(C)C(=O)CC1CC1)[C@H](C)CN([C@H](C)CO)S2(=O)=O	/	-2	/	/
SMILES	GDH-TPI inh	BioA inh	Vc quorum ag	FBA Mtb inh
O=C(O)c1cc(N/N=C/c2ccc3c(c2)OCO3)ccc1Cl	23	/	0	5
CCNC(=O)COc1ncnc2scc(-c3ccc(F)cc3)c12	-12	/	0	-5
Nc1[nH]c(=O)[nH]c(=O)c1N=Cc1ccccc1	7	/	-1	43*
CCOCCCNc1nc2nc3ccc(C)cn3c(=O)c2cc1C(=O)NCC1CCCO1 (configuration not stated)	-8	/	0	+
COC(=O)c1sccc1NC(=O)CN(C)NS(=O)(=O)c1ccc(Cl)cc1	13	0	i	1
COc1ccc(NC(=O)CN(C)C(=O)c2cccc3ccccc23)cc1	1	0	3	131*
CN(C)c1ccc(C=NCCC2(O)CCOC(C)(C)C2)cc1 (configuration not stated)	40*	-2	i	2
CN(C)C(=O)C[C@@H]1C[C@@H]2c3cc(NC(=O)Nc4ccccc4)ccc3O[C@@H]2[C@@H](CO)O1	/	1	/	/
Cc1cc(=O)oc2c3c(cc(OCC(=O)NCc4ccncc4)c12)OC(C)(C)CC3	16	3	0	+
CCCC(=O)Nc1ccc2c(c1)C(=O)N(C)C[C@@H](OC)[C@@H](C)CN(Cc1cccc(F)c1)[C@H](C)CO2	/	0	/	/
CCCC#Cc1cnc2c(c1)C(=O)N([C@H](C)CO)C[C@H](C)[C@H](CN(C)C(=O)Nc1ccccc1F)O2	/	-1	/	/
COCc1cc(C)n(CC(=O)N/N=C/c2ccc(-c3ccc(Cl)c(C(=O)O)c3)o2)c(=O)c1C#N	69*	2	-1	5
COc1ccccc1C(=O)Nc1ccc2c(c1)C(=O)N(C)C[C@@H](OC)[C@@H](C)CN[C@H](C)CO2	/	0	/	/
